# Tests used:
# [1] = biological target: 14-3-3 protein eta (UniProt Q04917)
# [2] = biological target: Actin, cytoplasmic 2 (UniProt P63261)
# [3] = biological target: Rab11 family-interacting protein 1 (UniProt Q6WKZ4)
# [4] = biological target: Annexin A4 (UniProt P09525)
# [5] = biological target: Aspartate--tRNA ligase, cytoplasmic (UniProt P14868)
# [6] = biological target: Autonomous glycyl radical cofactor (UniProt P68066)
# [7] = biological target: Calreticulin (UniProt P27797)
# [8] = biological target: Casein kinase II subunit alpha (UniProt P68400)
# [9] = biological target: Chaperone protein DnaK (UniProt P0A6Y8)
# [10] = biological target: Charged multivesicular body protein 2b (UniProt Q9UQN3)
# [11] = biological target: DNA-binding protein HU-beta (UniProt P0ACF4)
# [12] = biological target: Dihydrolipoyl dehydrogenase (UniProt P0A9P0)
# [13] = biological target: Pyruvate dehydrogenase E1 component (UniProt P0AFG8)
# [14] = biological target: Dihydrolipoyllysine-residue succinyltransferase component of 2-oxoglutarate dehydrogenase complex (UniProt P0AFG6)
# [15] = biological target: Endoplasmic reticulum chaperone BiP (UniProt P11021)
# [16] = biological target: Peptidyl-prolyl cis-trans isomerase B (UniProt P23284)
# [17] = biological target: Fatty acid oxidation complex subunit alpha (UniProt P21177)
# [18] = biological target: Glutamate synthase [NADPH] small chain (UniProt P09832)
# [19] = biological target: Glycine--tRNA ligase beta subunit (UniProt P00961)
# [20] = biological target: Integration host factor subunit beta (UniProt P0A6Y1)
# [21] = biological target: Myosin-9 (UniProt P35579)
# [22] = biological target: Phenylalanine--tRNA ligase alpha subunit (UniProt P08312)
# [23] = biological target: Succinate--CoA ligase [ADP-forming] subunit alpha (UniProt P0AGE9)
# [24] = biological target: Transketolase 2 (UniProt P33570)
# [25] = biological target: Uncharacterized protein YqjD (UniProt P64581)
# [26] = biological target: Unconventional myosin-XVIIIa (UniProt Q92614)
# Protein disulfide-isomerase, P07237, sequence (P07237 whole entry): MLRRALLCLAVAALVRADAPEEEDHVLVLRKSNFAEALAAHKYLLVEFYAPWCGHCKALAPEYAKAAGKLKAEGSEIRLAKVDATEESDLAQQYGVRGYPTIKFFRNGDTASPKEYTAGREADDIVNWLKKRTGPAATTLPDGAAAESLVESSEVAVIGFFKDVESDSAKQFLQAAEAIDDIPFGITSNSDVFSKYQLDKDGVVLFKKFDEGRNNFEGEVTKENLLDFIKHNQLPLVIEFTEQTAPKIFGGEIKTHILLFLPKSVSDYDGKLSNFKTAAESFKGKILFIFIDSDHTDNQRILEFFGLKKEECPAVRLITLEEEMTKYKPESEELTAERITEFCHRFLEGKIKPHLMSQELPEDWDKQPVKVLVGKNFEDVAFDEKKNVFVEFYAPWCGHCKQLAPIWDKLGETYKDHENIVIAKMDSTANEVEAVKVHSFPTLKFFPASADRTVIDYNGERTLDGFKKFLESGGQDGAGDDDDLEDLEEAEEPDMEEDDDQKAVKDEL
# Pyruvate dehydrogenase E1 component, sequence (P0AFG8 whole entry): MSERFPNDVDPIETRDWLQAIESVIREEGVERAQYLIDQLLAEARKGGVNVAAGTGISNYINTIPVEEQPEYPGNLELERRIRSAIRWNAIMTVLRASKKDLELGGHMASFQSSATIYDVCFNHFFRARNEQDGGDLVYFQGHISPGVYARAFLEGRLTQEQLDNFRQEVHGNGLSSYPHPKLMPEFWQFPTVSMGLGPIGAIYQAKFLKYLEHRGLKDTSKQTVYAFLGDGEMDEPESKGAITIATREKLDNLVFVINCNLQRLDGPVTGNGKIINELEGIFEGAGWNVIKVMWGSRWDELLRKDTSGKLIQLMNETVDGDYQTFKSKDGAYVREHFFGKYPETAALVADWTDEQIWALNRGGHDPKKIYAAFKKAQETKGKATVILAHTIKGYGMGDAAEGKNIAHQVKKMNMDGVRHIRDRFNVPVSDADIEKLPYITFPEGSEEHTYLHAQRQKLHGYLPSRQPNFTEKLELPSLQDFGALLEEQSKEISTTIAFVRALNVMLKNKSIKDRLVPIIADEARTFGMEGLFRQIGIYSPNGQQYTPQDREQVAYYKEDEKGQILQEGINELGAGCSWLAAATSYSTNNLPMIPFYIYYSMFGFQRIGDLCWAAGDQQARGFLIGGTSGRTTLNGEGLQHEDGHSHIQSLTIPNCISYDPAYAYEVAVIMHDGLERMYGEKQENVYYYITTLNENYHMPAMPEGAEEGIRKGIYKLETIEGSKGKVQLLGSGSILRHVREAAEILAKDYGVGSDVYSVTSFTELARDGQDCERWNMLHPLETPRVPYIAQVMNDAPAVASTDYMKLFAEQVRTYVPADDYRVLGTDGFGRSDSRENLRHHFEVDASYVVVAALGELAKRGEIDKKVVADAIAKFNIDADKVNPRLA
# Calreticulin, sequence (P27797 whole entry): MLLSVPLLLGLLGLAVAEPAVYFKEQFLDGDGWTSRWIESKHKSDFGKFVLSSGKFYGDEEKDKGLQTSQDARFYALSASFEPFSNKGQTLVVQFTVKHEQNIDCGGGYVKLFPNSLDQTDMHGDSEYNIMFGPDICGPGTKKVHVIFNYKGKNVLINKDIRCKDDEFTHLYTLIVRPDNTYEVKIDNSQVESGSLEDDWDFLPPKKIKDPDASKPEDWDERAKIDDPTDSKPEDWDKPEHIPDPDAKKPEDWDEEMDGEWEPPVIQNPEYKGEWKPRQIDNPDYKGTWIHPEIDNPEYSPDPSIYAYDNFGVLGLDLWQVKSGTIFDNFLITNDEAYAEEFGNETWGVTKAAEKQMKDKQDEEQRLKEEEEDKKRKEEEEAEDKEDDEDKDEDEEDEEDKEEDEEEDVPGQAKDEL
# Dihydrolipoyllysine-residue succinyltransferase component of 2-oxoglutarate dehydrogenase complex, sequence (P0AFG6 whole entry, one chain of several): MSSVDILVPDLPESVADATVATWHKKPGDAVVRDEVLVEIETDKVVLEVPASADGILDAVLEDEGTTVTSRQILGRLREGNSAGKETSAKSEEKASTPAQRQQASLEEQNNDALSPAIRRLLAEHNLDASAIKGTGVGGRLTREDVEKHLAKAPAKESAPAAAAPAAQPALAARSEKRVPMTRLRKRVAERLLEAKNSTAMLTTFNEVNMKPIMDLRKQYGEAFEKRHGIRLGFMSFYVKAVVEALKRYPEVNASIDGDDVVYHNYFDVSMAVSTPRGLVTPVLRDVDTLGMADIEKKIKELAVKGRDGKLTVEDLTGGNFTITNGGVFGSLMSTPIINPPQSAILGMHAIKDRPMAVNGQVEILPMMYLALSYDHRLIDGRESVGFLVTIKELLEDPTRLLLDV
# Aspartate--tRNA ligase, cytoplasmic, sequence (P14868 whole entry): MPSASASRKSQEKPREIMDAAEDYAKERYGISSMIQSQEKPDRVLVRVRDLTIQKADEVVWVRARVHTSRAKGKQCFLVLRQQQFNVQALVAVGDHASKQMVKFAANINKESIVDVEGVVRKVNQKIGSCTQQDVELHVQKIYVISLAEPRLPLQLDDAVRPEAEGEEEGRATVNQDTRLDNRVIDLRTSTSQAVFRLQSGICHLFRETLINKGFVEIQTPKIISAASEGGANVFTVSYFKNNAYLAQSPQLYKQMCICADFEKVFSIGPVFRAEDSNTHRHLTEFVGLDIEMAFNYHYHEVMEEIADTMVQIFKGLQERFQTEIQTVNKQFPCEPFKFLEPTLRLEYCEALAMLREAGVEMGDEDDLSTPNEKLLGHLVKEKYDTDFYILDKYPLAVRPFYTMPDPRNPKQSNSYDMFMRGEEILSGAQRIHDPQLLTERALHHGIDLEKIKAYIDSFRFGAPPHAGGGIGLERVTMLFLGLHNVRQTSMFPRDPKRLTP
# Casein kinase II subunit beta, P67870, sequence (P67870 whole entry): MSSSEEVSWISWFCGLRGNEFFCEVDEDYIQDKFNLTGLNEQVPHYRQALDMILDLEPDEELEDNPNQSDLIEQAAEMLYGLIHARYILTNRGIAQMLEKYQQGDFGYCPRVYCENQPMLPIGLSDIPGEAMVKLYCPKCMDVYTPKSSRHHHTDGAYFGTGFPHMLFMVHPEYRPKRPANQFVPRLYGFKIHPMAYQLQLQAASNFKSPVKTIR
# Autonomous glycyl radical cofactor, sequence (P68066 whole entry): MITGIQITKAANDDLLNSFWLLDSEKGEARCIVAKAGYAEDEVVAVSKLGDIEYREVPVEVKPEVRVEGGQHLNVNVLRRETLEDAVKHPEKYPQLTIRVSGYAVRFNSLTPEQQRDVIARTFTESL
# 14-3-3 protein eta, sequence (Q04917 whole entry): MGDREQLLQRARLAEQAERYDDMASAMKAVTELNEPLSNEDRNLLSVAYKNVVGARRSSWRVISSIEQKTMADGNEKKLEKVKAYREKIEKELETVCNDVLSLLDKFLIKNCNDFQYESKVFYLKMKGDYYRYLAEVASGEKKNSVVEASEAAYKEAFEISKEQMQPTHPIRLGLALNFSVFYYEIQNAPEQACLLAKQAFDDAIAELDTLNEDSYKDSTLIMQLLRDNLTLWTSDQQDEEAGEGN
# Chaperone protein DnaK, sequence (P0A6Y8 whole entry): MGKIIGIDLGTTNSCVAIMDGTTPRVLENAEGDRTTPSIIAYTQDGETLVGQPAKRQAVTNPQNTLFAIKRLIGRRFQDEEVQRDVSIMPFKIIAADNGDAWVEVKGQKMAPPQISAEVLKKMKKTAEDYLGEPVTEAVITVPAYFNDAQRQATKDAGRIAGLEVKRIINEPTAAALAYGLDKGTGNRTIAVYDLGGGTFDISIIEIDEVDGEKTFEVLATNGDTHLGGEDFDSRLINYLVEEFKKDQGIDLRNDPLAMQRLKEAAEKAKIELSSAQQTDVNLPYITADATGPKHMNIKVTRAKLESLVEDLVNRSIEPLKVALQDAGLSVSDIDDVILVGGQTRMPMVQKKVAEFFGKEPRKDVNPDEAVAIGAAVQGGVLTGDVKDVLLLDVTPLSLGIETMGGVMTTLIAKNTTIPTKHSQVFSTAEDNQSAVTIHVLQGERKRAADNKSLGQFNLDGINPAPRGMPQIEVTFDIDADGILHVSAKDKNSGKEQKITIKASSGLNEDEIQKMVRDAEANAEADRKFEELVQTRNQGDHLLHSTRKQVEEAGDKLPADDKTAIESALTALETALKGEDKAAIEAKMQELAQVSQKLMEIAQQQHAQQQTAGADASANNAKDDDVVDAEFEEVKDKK
# Succinate--CoA ligase [ADP-forming] subunit alpha, sequence (P0AGE9 whole entry): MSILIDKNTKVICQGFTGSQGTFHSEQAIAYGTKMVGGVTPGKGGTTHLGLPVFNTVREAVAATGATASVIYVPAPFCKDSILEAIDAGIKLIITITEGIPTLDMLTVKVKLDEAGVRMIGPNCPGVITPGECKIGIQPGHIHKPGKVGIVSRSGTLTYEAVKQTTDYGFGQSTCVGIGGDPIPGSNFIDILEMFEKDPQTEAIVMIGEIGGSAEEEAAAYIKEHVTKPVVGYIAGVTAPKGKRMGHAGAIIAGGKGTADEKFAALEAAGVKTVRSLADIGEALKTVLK
# Uncharacterized protein YqjD, sequence (P64581 whole entry): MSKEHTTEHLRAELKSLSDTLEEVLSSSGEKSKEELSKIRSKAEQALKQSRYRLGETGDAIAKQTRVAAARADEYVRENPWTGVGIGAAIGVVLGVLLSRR
# Phenylalanine--tRNA ligase alpha subunit, sequence (P08312 whole entry): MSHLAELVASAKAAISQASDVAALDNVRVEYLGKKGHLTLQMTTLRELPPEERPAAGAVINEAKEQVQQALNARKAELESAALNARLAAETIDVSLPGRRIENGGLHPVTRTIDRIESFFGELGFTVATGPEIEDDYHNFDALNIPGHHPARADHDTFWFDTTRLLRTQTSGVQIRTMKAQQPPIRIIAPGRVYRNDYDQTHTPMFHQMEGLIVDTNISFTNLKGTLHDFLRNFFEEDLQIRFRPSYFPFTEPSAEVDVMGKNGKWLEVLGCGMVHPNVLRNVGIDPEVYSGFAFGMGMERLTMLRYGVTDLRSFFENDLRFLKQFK
# Integration host factor subunit beta, sequence (P0A6Y1 whole entry): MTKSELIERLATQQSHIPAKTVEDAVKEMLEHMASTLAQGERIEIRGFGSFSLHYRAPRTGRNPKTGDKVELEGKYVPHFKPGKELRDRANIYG
substance,measurement,setting,value
"14-3-3 protein epsilon, P62258",listed as a hit,[1],yes
"Heat shock protein HSP 90-beta, P08238",listed as a hit,[2],yes
"Ras-related protein Rab-11B, Q15907",listed as a hit,[3],yes
"Annexin A6, P08133",listed as a hit,[4],yes
"Eukaryotic translation elongation factor 1 epsilon-1, O43324",listed as a hit,[5],yes
"Formate acetyltransferase 1, P09373",listed as a hit,[6],yes
"Peptidyl-prolyl cis-trans isomerase B, P23284",listed as a hit,[7],yes
"Protein disulfide-isomerase A4, P13667",listed as a hit,[7],yes
"Casein kinase II subunit beta, P67870",listed as a hit,[8],yes
"Protein GrpE, P09372",listed as a hit,[9],yes
"Charged multivesicular body protein 1b, Q7LBR1",listed as a hit,[10],yes
"DNA-binding protein HU-alpha, P0ACF0",listed as a hit,[11],yes
"Dihydrolipoyllysine-residue acetyltransferase component of pyruvate dehydrogenase complex, P06959",listed as a hit,[12],yes
same,listed as a hit,[13],yes
"2-oxoglutarate dehydrogenase E1 component, P0AFG3",listed as a hit,[14],yes
"Dihydrolipoyl dehydrogenase, P0A9P0",listed as a hit,[14],yes
same,listed as a hit,[13],yes
"Protein disulfide-isomerase, P07237",listed as a hit,[15],yes
same,listed as a hit,[16],yes
"3-ketoacyl-CoA thiolase FadA, P21151",listed as a hit,[17],yes
"Glutamate synthase [NADPH] large chain, P09831",listed as a hit,[18],yes
"Glycine--tRNA ligase alpha subunit, P00960",listed as a hit,[19],yes
"Integration host factor subunit alpha, P0A6X7",listed as a hit,[20],yes
"Myosin regulatory light polypeptide 9, P24844",listed as a hit,[21],yes
"Phenylalanine--tRNA ligase beta subunit, P07395",listed as a hit,[22],yes
"Succinate--CoA ligase [ADP-forming] subunit beta, P0A836",listed as a hit,[23],yes
"Transketolase 1, P27302",listed as a hit,[24],yes
"Protein ElaB, P0AEH5",listed as a hit,[25],yes
"Myosin-9, P35579",listed as a hit,[26],yes

# From publication PMC12214610
